Results on 40 compounds are retold here after PubChem BioAssay (Tox21).

Records with an inconclusive call do not appear. Entries that show only a call come without a potency. The source made the active and inactive calls. Calls come from the whole dose curve; as a rule, active = well fitted activation curve with a large enough effect in the repeat runs; inconclusive = weak or mixed curves; inactive = flat fitted curve, though single readings scatter.
Potency is the fitted concentration of half-maximal effect.

This assay in a line: A CellTox Green Cytotoxicity Assay to monitor cytotoxicity in HepG2 cells - 16 hour (AID 1224876). Note: nearly all actives have a fitted effect of over 45% in size. Particulars: CellTox Green fluorescence; series mostly up to 76.8 µM. From the text: National Center for Advancing Translational Sciences [NCATS]
NIH Chemical Genomics Center [NCGC]
U.S. Environmental Protection Agency [EPA]
National Institutes of Environmental Health Sciences [NIEHS]
National Toxicology Program [NTP]
Cell-based models are critical for drug discovery. Determining the natural cytotoxic effects resulting from test compounds is an essential research activity. A CellTox Green Cytotoxicity Assay to monitor cytotoxicity in real time of continues cell culture during 40 hours of the compound treatment was used to screen Tox21 10K library compounds in HepG2 cells. CellTox Green Cytotoxicity Assay is a nonlytic, homogeneous, biofluorescent method to measure cytotoxicity in cell culture after experimental manipulation. The assay system uses a proprietary asymmetric cyanine dye that is excluded from viable cells but preferentially stains the dead cell's DNA. […] Viable cells produce no appreciable increases in fluorescence. Therefore, the fluorescence signal produced by the binding interaction with dead cell DNA is proportional to cytotoxicity.
The mixture of HepG2 cell suspension and reagents were dispensed at 600cells/6 ul/well in 1536-well tissue culture treated black solid bottom plates using a Multidrop dispenser. After the assay plates were incubated at a 37 C/5% CO2 incubator for 5 hours, 23 nL of compounds dissolved in DMSO, positive and negative controls was transferred to the assay plate by a pintool work station. The plates were incubated at 37 C for 40 hours. The fluorescence intensity were measured at 0h, 8h, 16h, 24h, 32h and 40h time points using ViewLux plate reader during compound treatment.
In the case of `CCC(C)(C)c1ccc(O)c(C(C)(C)CC)c1`, the Potency was 24.3 µM (active).

Turning to `O=C(O)COc1cc(Cl)c(Cl)cc1Cl`, the Potency result is “inactive”.

`C[C@H]1[C@@H]2Cc3ccc(O)cc3[C@@]1(C)CCN2C`: the Potency entry was “inactive”.

As to `CCOP(=O)(O)C(N)=O`, the Potency entry was “inactive”.

Consider `CCC(=O)O[C@@H]1C=C2CCC3C(CCC4(C)C3CC[C@@H]4OC(=O)CC)C2CC1` (stereo not given in full), for which the Potency result was “inactive”.

Consider `CCOc1cccc(C2(N3CCN(c4ccccc4)CC3)CCC(C)CC2)c1` (stereo not given), for which the Potency entry was “inactive”.

Consider `CCCCCBr`, for which the Potency entry was “inactive”.

Turning to `CC(Cl)C(=O)O` (stereo not given), the Potency entry was “inactive”.

Regarding `C[C@H](N)[C@H](O)c1ccc(O)c(O)c1`, the Potency was 23.9 µM (active).

In the case of `CCC(C)Cl` (stereo not given), the Potency entry was “inactive”.

For `OCCSSCCO`, the Potency entry is “inactive”.

With `CC(C)[C@@H](C(=O)O[C@@H](C#N)c1cccc(Oc2ccccc2)c1)c1ccc(Cl)cc1`, the Potency result is “inactive”.

As to `CCCN(CCC)c1c([N+](=O)[O-])cc(C(C)C)cc1[N+](=O)[O-]`, the Potency result is “inactive”.

Consider `CC(C)CCON=O`, for which the Potency entry is “inactive”.

Turning to `CCOP(=S)(OCC)Oc1ccc(S(C)=O)cc1` (stereo not given), the Potency result was “inactive”.

On to `COc1cc(CC(C)N)c(OC)cc1Br` (stereo not given), for which the Potency result was “inactive”.

On to `Cc1nc2ccccc2c(=O)n1-c1ccccc1Cl`, for which the Potency entry is “inactive”.

As to `CCC[N+](CCC)(CCC)CCC`, the Potency entry was “inactive”.

Consider `O=C1NC(=O)C(=O)C(=O)N1`, for which the Potency result was “inactive”.

In the case of `CCSCc1ccccc1OC(=O)NC`, the Potency entry was “inactive”.

For `CN(C)N`, the Potency is 54.9 µM (active).

With `COCc1cnc(C2=NC(C)(C(C)C)C(=O)N2)c(C(=O)O)c1` (stereo not given), the Potency result is “inactive”.

Regarding `Cc1ccccc1`, the Potency entry is “inactive”.

For the compound `CN[C@@H](C)[C@H](O)c1ccccc1`, the Potency result was “inactive”.

With `COC1=CC(=O)O[C@@H](/C=C/c2ccc3c(c2)OCO3)C1`, the Potency entry is “inactive”.

As to `NC(=O)CF`, the Potency entry was “inactive”.

As for `C[N+](C)(C)CC1CO1` (stereo not given), the Potency entry was “inactive”.

Take `CC(C)(C)NCC(O)c1ccccc1Cl` (stereo not given): the Potency result was “inactive”.

As for `CCC1(CC)C(=O)NC(=O)NC1=O`, the Potency entry was “inactive”.

Turning to `CC1(C)CC(=O)CC(C)(C)N1[O]`, the Potency result was “inactive”.

For `CCCC[N+](CCCC)(CCCC)CCCC`, the Potency entry was “inactive”.

Regarding `CCOC(=O)c1cncn1C(C)c1ccccc1` (stereo not given), the Potency entry was “inactive”.

For `O=S(=O)(c1ccccc1)c1ccccc1`, the Potency result is “inactive”.

As to `O=C(N/N=C/c1ccc([N+](=O)[O-])o1)c1cc([N+](=O)[O-])cc([N+](=O)[O-])c1O`, the Potency entry is “inactive”.

For `C#C[C@]1(O)CC[C@H]2[C@@H]3CCC4=CC(=O)CCC4=C3C=C[C@@]21CC`, the Potency result was “inactive”.

On to `COc1ccc(C(O)(c2cncnc2)C2CC2)cc1` (stereo not given), for which the Potency entry was “inactive”.

Regarding `Cc1nc(N(C)C)nc(OC(=O)N(C)C)c1C`, the Potency result was “inactive”.

Regarding `COC1CC(=C(c2cccs2)c2cccs2)C[N+](C)(C)C1` (stereo not given), the Potency entry is “inactive”.

For `CC(Cc1ccccc1)NCc1ccccc1Cl` (stereo not given), the Potency result was “inactive”.

`CC(CC(C(N)=O)(c1ccccc1)c1ccccc1)N(C)C` (stereo not given): the Potency result was “inactive”.
